# Only some compounds are listed: those with a hit (about 2.4% of all), similar ones and a draw of the others.
# POLB inh = blocks human DNA polymerase beta activity; P06746; Pol beta primer extension/strand displacement, fluorescence kinetic; Potency, µM (series often up to 114 µM), usual class: inhibitors; hit rate 1.3% among 340,000; AID 485314
#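 Human Pol beta at 10 nM; strand-displacement substrate 50 nM final. Compound exposure 15 min at room temperature before start, reaction 10 min at room temperature.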
# L3MBTL1 inh = L3MBTL1 (human) inhibition. Potency, µM (titrated, usually from 57.1 µM), most hits filed as inhibitors. Q9Y468. hit rate 0.66% among 230,000. AlphaScreen L3MBTL1–H3K9me1 peptide binding; also: nearly all actives have a fitted effect of over 60% in size
#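 First, the protein-peptide complex forms for 30 min at room temperature (L3MBTL1 50 nM, biotinylated H3K9me1 peptide 75 nM). Next, compounds are pin-transferred and incubated 30 min. Finally, AlphaScreen beads are added and read after 30 min.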
# Pol kappa inh-1 = blocks human DNA polymerase kappa activity; Q9UBT6; purified Pol kappa, fluorescent DNA synthesis assay, 10 min; hit rate 0.53% among 400,000; Potency, µM (series often up to 107 µM), actives largely listed as inhibitors
#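 Fluorescent qHTS in 1536-well format: enzyme (10 nM) and compound sat 15 min at room temperature before 50 nM substrate (final) was added. Signal taken at 0 and 10 min; no-enzyme buffer wells were negative controls.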
# Pol eta inh-1 = blocks human DNA polymerase eta activity; Q9Y253; recombinant Pol eta, fluorescent DNA replication assay; Potency, µM (highest dose often 114 µM), most hits filed as inhibitors; hit rate 1.2% among 390,000; AID 588591
#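 Pol eta at 10 nM preincubated with compounds 15 min at room temperature; reaction started with fluorescent substrate (50 nM final) and read kinetically at 0 and 10 min.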
# Pol iota inh = blocks human DNA polymerase iota activity; Q9UNA4; Pol iota fluorescent replication assay, 10 min; Potency, µM (titrated, usually from 115 µM), usual class: inhibitors; hit rate 1% among 390,000; AID 588590
# Target sequence (Q9UNA4 whole entry, looked up): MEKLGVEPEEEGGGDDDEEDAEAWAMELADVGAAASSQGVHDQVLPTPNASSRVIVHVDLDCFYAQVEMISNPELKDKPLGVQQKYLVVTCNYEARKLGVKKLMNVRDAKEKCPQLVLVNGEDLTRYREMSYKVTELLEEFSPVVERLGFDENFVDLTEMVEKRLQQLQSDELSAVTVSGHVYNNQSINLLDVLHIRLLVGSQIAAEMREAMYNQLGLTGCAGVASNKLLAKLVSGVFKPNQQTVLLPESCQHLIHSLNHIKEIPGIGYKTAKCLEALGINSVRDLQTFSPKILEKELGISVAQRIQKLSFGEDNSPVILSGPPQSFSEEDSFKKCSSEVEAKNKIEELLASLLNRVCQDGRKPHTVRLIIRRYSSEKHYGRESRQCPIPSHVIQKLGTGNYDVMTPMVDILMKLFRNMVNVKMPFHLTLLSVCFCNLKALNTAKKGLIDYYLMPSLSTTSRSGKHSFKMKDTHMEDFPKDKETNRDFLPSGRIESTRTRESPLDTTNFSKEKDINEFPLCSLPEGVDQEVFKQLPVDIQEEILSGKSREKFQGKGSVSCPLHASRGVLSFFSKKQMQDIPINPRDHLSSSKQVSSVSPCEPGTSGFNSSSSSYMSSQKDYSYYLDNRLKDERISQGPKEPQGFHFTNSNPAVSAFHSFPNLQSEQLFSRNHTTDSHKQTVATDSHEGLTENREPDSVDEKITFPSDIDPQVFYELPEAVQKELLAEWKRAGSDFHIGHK
#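 Pol iota at 10 nM preincubated 15 min with compounds at room temperature; reaction started with fluorescent substrate, 50 nM final. Fluorescence read kinetically at 0 and 10 min; buffer-only wells as negative control.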
# GALK confirm = confirmation of human galactokinase (GALK) inhibitors. shares compounds with Pol eta inh-1. purified GALK, Kinase-Glo ATP depletion luminescence. Potency, µM (series often up to 115 µM), most hits filed as inhibitors. hit rate 70% among 150
# GALK redox cs = generates H2O2 by redox cycling, flagging GALK artifacts. AID 2035. Phenol red-HRP H2O2 redox cycling, absorbance 600 nm. Potency, µM (highest dose often 115 µM), actives largely listed as inhibitors. hit rate 40% among 150. shares compounds with Pol eta inh-1
# HEK293 tox = reduces HEK-293 cell viability in GALK counter-screen. shares compounds with Pol eta inh-1. HEK-293 viability, ATP luminescence (CellTiter-Glo), 24/48 h. Potency, µM (highest dose often 46.1 µM), usual class: inhibitors. hit rate 10% among 170. AID 2547
# Pol kappa inh-2 = confirmation of human DNA polymerase kappa inhibitors | shares compounds with Pol eta inh-1 | purified Pol-kappa, fluorescent strand-displacement substrate | Potency, µM, usual class: inhibitors | hit rate 76% among 920 | AID 720501
# Pol eta inh-2 = confirmation of human DNA polymerase eta inhibitors. shares compounds with Pol eta inh-1. Pol eta primer extension, TAMRA/BHQ fluorescence, 10 min. Potency, µM, most hits filed as inhibitors. hit rate 64% among 2,600
# A number is an active result; i = inactive; ? = inconclusive; nt = not tested or not shown; [ ] = remark or other dose. Calls follow the shape of the dose curve; as a rule, active = well fitted curve in the direction sought with a large enough effect; inconclusive = small, poorly fitted or top-dose-only effect, or another doubt; inactive = no such curve, though single readings can be large; an effect the other way counts as inactive or inconclusive.
SMILES,POLB inh,L3MBTL1 inh,Pol kappa inh-1,Pol eta inh-1,Pol iota inh,Pol eta inh-2,others
COc1ccc(S(=O)(=O)CC(=O)c2cc3cc(Br)ccc3oc2=O)cc1,10µM,nt,?,28.2µM,12.6µM,?,
COc1ccc(/C=C2\CCCc3c2nc2ccccc2c3C(=O)O)cc1OC,i,?,nt,nt,nt,nt,
COC(=O)c1ccc(COc2ccc(/C=N/Nc3nc(C)cc(=O)[nH]3)cc2)cc1,20µM,i,i,89.1µM,?,nt,Pol kappa inh-2=?
CN(c1ccc(OCC(=O)NC2CCC(O)CC2)cc1)S(=O)(=O)c1ccc(Cl)cc1 (configuration not stated),nt,i,i,i,?,nt,
CCOC(=O)c1ccc(NC(=O)Cn2cc(C(=O)C3CC3)c3ccccc32)cc1,i,nt,i,i,i,nt,
COc1cc(Br)cc2cc(C(=O)N3CCN(C(=O)c4ccco4)CC3)c(=O)oc12,i,i,?,79µM,32µM,85,
Cc1nnc(SCc2nc3sc(C(=O)O)c(C)c3c(=O)[nH]2)s1,i,?,89.1µM,22.4µM,20µM,42.6,
COc1ccc2c(c1)C(=O)[C@H](O)[C@@H](c1ccc(OC)c(Br)c1)O2,i,i,i,i,i,nt,
O=[N+]([O-])c1cc([N+](=O)[O-])c2oc(-c3ccccc3)c(Br)c2c1O,28.2µM,nt,?,25.1µM,?,nt,GALK confirm=53µM;GALK redox cs=i;HEK293 tox=i
CCc1sc(/C=C(/C#N)C(N)=S)cc1[N+](=O)[O-],?,nt,i,20µM,?,42.6,
Cc1ccc(-c2ccc(CCC(=O)O)n2Cc2ccco2)cc1,?,nt,i,22.4µM,?,?,
Nc1c(C(=O)Nc2ccc(C(F)(F)F)cc2)sc2nc(-c3cccs3)ccc12,?,nt,i,i,i,nt,
CC(=O)c1ccc(-c2c(C3C4C=CCC(C)C4C(=O)N3Cc3ccccc3)ccc3ccccc23)cc1 (configuration not stated),nt,nt,i,nt,i,nt,
CCOc1cccc(=O)c2c(C)n(-c3ccc(C(=O)O)cc3)c(C)c12,22.4µM,?,?,28.2µM,?,26.9,
O=C(NCCS(=O)(=O)N1CCN(c2ccccc2)CC1)C1CCCCC1,nt,nt,nt,i,nt,nt,
CCC(=O)OC1(C)C(=O)C=C2C=C(CCCC(=O)OC)OC=C2C1=O (configuration not stated),nt,nt,?,25.1µM,?,53.6,
CC1(C)CC(=O)C2=C(C1)NC(Nc1nc3ccccc3o1)=NC2c1cccc(Cl)c1 (configuration not stated),nt,nt,nt,nt,nt,nt,HEK293 tox=?
Cc1cccc(-n2c(C)cc(C(=O)C(=O)Nc3nncs3)c2C)c1,i,nt,i,50.1µM,i,?,Pol kappa inh-2=?
COc1ccc(CN2CCc3c(c(=O)n4ncc(C(=O)N5CCN(c6ccc(F)cc6)CC5)c4n3C)C2)cc1,i,nt,i,i,i,nt,
Cc1ccc(Cl)cc1NC(=O)CCn1cnc2ccccc2c1=O,?,nt,i,44.7µM,?,75.7,
C=C1C(N)CC2CC1C2(C)C (configuration not stated),nt,nt,i,nt,nt,nt,
Cc1ccc(N(Cc2cccs2)C(=O)COc2ccccc2[N+](=O)[O-])cc1,i,nt,i,i,i,nt,
Cc1cccc(N=C2NC(=O)/C(=C/C=C/c3ccco3)S2)c1,20µM,?,?,20µM,18µM,?,
CCCCNC(=O)c1ccc2nc(-c3cccs3)c(-c3cccs3)nc2c1,nt,nt,i,nt,i,nt,
C=CCOc1ccc(Br)cc1/C=C1/SC(=Nc2ccc(C(=O)O)cc2)NC1=O,?,nt,i,20µM,?,85,
SMILES,POLB inh,L3MBTL1 inh,Pol kappa inh-1,Pol eta inh-1,Pol iota inh,Pol eta inh-2,others
O=c1[nH]c(Nc2ccccc2)cc2cc(Br)ccc12,nt,nt,?,40µM,?,?,
O=C(C(c1ccccc1)N1CCOCC1)N1CCOCC1 (configuration not stated),i,nt,i,i,i,nt,
COc1ccc(Br)cc1[C@@H]1Nc2ccc(C(=O)O)cc2[C@@H]2C=CC[C@@H]21,i,nt,35µM,79µM,25µM,30,
CS(=O)(=O)c1ccc(C(=O)OC2CCOC2=O)cc1[N+](=O)[O-] (configuration not stated),?,nt,i,20µM,?,38,
CNC(=O)c1cnc2sc(N3CCC(C)CC3)nn2c1=O,i,nt,i,i,i,nt,
O=C(c1coc(=O)c(Br)c1)N1CCCc2ccccc21,25.1µM,?,31.6µM,11.2µM,15.8µM,37.9,Pol kappa inh-2=42.3
c1ccc(-c2cccc(N3CC[C@@]4(CCCNC4)C3)c2)cc1,nt,nt,i,nt,nt,nt,
O=c1[nH]c(Nc2ccccc2)cc2ccccc12,i,i,i,?,11µM,nt,GALK confirm=42µM;GALK redox cs=21µM;HEK293 tox=i
COC(=O)/C=C/c1ccc2c(c1)S(=O)(=O)N(C1CCCC1)[C@H]2CC(=O)OC,nt,nt,i,nt,i,nt,
Cc1ccc(/C=C2/SC(=S)N(CCCC(=O)Nc3cc([N+](=O)[O-])ccc3O)C2=O)cc1,i,nt,i,i,i,nt,
CCCCC1(C)OC(=O)C(=Cc2ccc(SC)cc2)C(=O)O1 (configuration not stated),?,nt,i,i,i,nt,
O=C(CN1C(=O)COc2ccc(S(=O)(=O)NC3CCCC3)cc21)Nc1ccc(Cl)cc1F,i,nt,i,i,i,nt,
Cc1cc(NS(=O)(=O)c2ccc(NC(=O)/C=C/c3ccc(C)o3)cc2)nc(C)n1,i,i,i,44.7µM,i,75.7,
COc1cc(/C=C2\C(=N)N3N=C(S(C)(=O)=O)SC3=NC2=O)cc(OC)c1OCCOc1ccccc1C,?,nt,i,25.1µM,?,?,Pol kappa inh-2=?
COC(=O)c1cc(Cl)ccc1NC(=O)CSc1ncc(S(=O)(=O)c2ccc(Br)cc2)c(=O)[nH]1,44.7µM,nt,?,89.1µM,?,?,Pol kappa inh-2=42.3
O=C(O)CCc1ccc(S(=O)(=O)Nc2ccc(OCc3ccccc3)cc2)cc1,?,nt,?,22µM,?,67,
CCCN(CCC)C(=O)c1c[nH]c2ccc(S(=O)(=O)N(C)c3ccc(OCC)cc3)cc2c1=O,i,nt,i,i,i,nt,
Cc1nc2ccc3nc(NC(=O)c4ccco4)sc3c2s1,nt,nt,?,?,?,?,
COc1ccc(OCC(=O)N/N=C/c2cccn2-c2cccc(C(=O)O)c2)cc1,nt,?,79.4µM,5.01µM,10µM,30.1,Pol kappa inh-2=21.2
Cc1cccc(C)c1NC(=O)CCCCCC1NC(=O)NC1C (configuration not stated),i,nt,i,i,i,nt,

# Compound activity: PubChem, National Center for Advancing Translational Sciences (NCATS)
